# Source: PubChem BioAssay (National Center for Advancing Translational Sciences (NCATS))
# This is a sample that favours compounds with a hit; in the whole collection about 8.7% have one here.
# HP1b chromo inh = HTS for Inhibitors of HP1-beta Chromodomain Interactions with Methylated Histone Tails. Chromobox protein homolog 1 (Homo sapiens), P83916. AlphaScreen HP1-beta / biotin-H3K9me3 peptide binding. Potency, µM (top dose mostly 114 µM), actives largely listed as inhibitors. 390,000 compounds, 0.56% hits. AID 540317, 2011; note: nearly all actives have a fitted effect of over 70% in size
# Target sequence (P83916 whole entry, looked up): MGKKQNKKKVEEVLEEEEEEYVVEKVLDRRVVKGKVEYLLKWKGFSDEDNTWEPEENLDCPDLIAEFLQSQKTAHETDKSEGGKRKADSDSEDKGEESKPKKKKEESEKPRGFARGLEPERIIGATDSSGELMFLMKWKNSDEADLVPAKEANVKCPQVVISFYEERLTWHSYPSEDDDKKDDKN
#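 Compound inhibition of the preformed complex between 50 nM HP1-beta and 50 nM biotinylated H3K9me3 peptide was read by AlphaScreen. Buffer was PBS pH 7.4 with 0.01% Tween-20. Incubations ran 30 min at room temperature, with 10 ug/mL donor/acceptor beads.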
# BAZ2B inh = qHTS Assay for Inhibitors of BAZ2B | Potency, µM (titrated, usually from 114 µM), hits mostly inhibitors | AID 504333, 2011 | AlphaScreen BAZ2B-H3K14Ac peptide displacement | 360,000 compounds, 4.4% hits; note: nearly all actives have a fitted effect of over 60% in size
#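 AlphaScreen luminescence quantifies BAZ2B engagement of H3K14Ac peptide; the protein and biotinylated peptide are both at 50 nM final, buffer PBS pH 7.4 with 0.01% Tween-20, all steps at room temperature.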
# G9a block = qHTS Assay for Inhibitors of Histone Lysine Methyltransferase G9a. Histone-lysine N-methyltransferase EHMT2 (Homo sapiens), Q96KQ7. G9a H3K9 monomethylation, AlphaScreen, 2 h. Potency, µM (titrated, usually from 102 µM), most hits filed as inhibitors. 350,000 compounds, 8.8% hits. AID 504332, 2011; note: nearly all actives have a fitted effect of over 75% in size
# Target sequence (Q96KQ7 913-1193 limits assumed): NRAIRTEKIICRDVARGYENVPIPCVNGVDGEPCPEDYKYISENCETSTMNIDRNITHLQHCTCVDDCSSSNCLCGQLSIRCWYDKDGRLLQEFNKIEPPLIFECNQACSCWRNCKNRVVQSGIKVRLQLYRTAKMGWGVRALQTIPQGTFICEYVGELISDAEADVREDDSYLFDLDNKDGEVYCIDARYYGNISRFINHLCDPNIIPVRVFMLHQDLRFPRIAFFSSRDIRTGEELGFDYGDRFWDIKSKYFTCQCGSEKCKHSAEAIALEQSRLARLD
#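 Methyltransferase reactions run at room temperature for 2 h (20 nM enzyme, 500 nM biotin-H3K9 peptide, 20 uM SAM) after a 15 min compound preincubation; product detected by AlphaScreen beads and anti-H3K9me1 antibody.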
# 12-LOX inh = Primary qHTS assay for inhibitors of human arachidonate 12S-lipoxygenase (ALOX12): Round 2. purified 12hLO, xylenol orange hydroperoxide absorbance. Polyunsaturated fatty acid lipoxygenase ALOX12 (Homo sapiens), P18054. Potency, µM (top dose mostly 108 µM), hits mostly inhibitors. 580,000 compounds, 1.1% hits
#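 Purified human 12hLO (150 nM final) in 25 mM Hepes, 0.01% Triton X-100, pH 7.0 was preincubated 15 min at room temperature with compound. Then 40 uM arachidonic acid was added, 30 min. Hydroperoxide was read by Fe-XO absorbance ratio 573/405 nm.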
# JMJD2A Tudor inh = qHTS Assay for Inhibitors of JMJD2A-Tudor Domain | Lysine-specific demethylase 4A (Homo sapiens), O75164 | AlphaScreen JMJD2A-Tudor / H3K4me3 peptide binding | Potency, µM (doses to about 114 µM), actives largely listed as inhibitors | 390,000 compounds, 4.4% hits; note: nearly all actives have a fitted effect of over 50% in size
# Sfp PPTase inh = qHTS Assay for Inhibitors of Bacillus subtilis Sfp phosphopantetheinyl transferase (PPTase); Biochemical Sfp PPTase activity, qHTS; Potency, µM, most hits filed as inhibitors; 310,000 compounds, 3.5% hits; AID 1490, 2009;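 note: the enzyme is Sfp with the accession as filed and its product quenches rhodamine fluorescence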
#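 Fluorescence-quenching assay with 15 nM Sfp, 5 uM rhodamine-CoA and 12.5 uM BHQ-2-labelled ybbR peptide in pH 7.6 Hepes/MgCl2 buffer. Enzyme was pre-incubated with compound for 15 min at room temperature. Rate was taken from the 30-min fluorescence change (525/598 nm).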
# Hits are given with their value; i = inactive; ? = inconclusive; nt = no result given; [ ] = another dose, or the depositor's remark. Calls come from the whole dose curve; as a rule, active = well fitted curve in the direction sought with a large enough effect; inconclusive = small, poorly fitted or top-dose-only effect, or another doubt; inactive = no such curve, though single readings can be large; an effect the other way counts as inactive or inconclusive.
SMILES,HP1b chromo inh,BAZ2B inh,G9a block,12-LOX inh,JMJD2A Tudor inh,Sfp PPTase inh
C=CCOC(=O)C(C#N)c1nc2ccccc2nc1N1CCC(C)CC1 (stereo unspecified),nt,nt,nt,i,nt,nt
O=C(Nc1ncn[nH]1)c1ccc(Cl)cc1Cl,i,50µM,?,i,i,i
CCCCC1(C)OC(=O)C(=Cc2ccc(SC)cc2)C(=O)O1 (stereo unspecified),i,i,i,i,i,i
O=C(O)c1csc(-c2cccc(Cl)c2)n1,i,i,39.8µM,i,i[11.4 µM],i
Cn1c(=O)c2cc(S(=O)(=O)Nc3cccc(F)c3)ccc2n(C)c1=O,i,i,?,i,i,i
CC(=O)Nc1ccc(NC(=O)c2c(-c3ccccc3Cl)noc2C)cc1,i,i,i,i,i,i
CC(C)Cc1ccc(C(C)C(=O)NC(c2ccccc2)c2ccccc2)cc1 (stereo unspecified),nt,nt,nt,i,nt,nt
CCc1ccc2c(c1)[C@]1(C(=O)N2)[C@@H]2C(=O)N(Cc3ccccc3)C(=O)[C@@H]2[C@@H]2CCCN21,i,i,70.8µM,?,i,i
O=C(CCN1CCN(C(c2ccccc2)c2ccccc2)CC1)N/N=C/c1ccc(O)cc1,i,?,i,?,?,i
CC(C)NC(=O)N1CCC2(CC1)CN(C(=O)Cc1csc(N)n1)Cc1ccccc1O2,nt,nt,nt,i[6.33 µM],nt,nt
O=c1ccc2c(o1)/C(=C/C=C(Cl)Cl)CCC2,i,i,?,i,i,39.8µM
COc1ccc(CN(CCCN2CCOCC2)C(=O)Nc2ccccc2)cc1OC,i,i,i,i,i,i
CN(C)[C@@H]1CN(C(=O)c2ccoc2)CC[C@@H]1CO,nt,nt,nt,i,nt,nt
CCn1c(CC(=O)Nc2cccc(Cl)c2Cl)nnc1SCCOc1ccc(OC)cc1,i,i,25.1µM,?,?,i
NC(=O)c1ccc(NC(=O)CCCc2nc(-c3ccccc3Cl)no2)cc1,i,i,50µM,i,i,i
Cc1sc2ncnc(Sc3ccccc3C(=O)Nc3ccc(Br)cc3)c2c1C,?,i,8.9µM,10µM,?,50µM
Cn1cccc1Cc1nnc(SCC(=O)N2CCCCCC2)n1-c1ccc(F)cc1,i,i,50µM,?,i,i
COc1cccc(Nc2nc(-c3ccc(O)cc3)cs2)c1,i,?,50µM,?,?,i
S=C(Nc1ccccc1)c1nc2ccccc2s1,?,i,?,i,40µM,i
Cc1cccc(CN2CCCN(S(=O)(=O)c3cn(C)cn3)C(c3ccccc3)CC(=O)NCC2)c1 (stereo unspecified),nt,nt,nt,i,nt,nt
CS(=O)(=O)c1ccc(SCC(=O)NC2CCS(=O)(=O)C2)c([N+](=O)[O-])c1 (stereo unspecified),i,i,32µM,i,i,i
COCCn1c2c(c(=O)n1-c1ccccc1)CCN(C(=O)c1cccc(O)c1)C2,nt,nt,nt,i,nt,nt
CC(C)(C)c1ccc(-c2csc(NC(=O)CN3C(=O)NC4(CCCCC4)C3=O)n2)cc1,i,i,i[12.7 µM],i,i,i
CC(=O)Oc1ccc(-c2csc(Nc3ccc(Cl)cn3)n2)cc1,i,i,i,i,i,i
COc1ccc(CNC(=O)[C@H]2C[C@@H]2[C@H](NP(=O)(c2ccccc2)c2ccccc2)c2ccccc2)cc1OC,nt,nt,nt,nt,nt,i
SMILES,HP1b chromo inh,BAZ2B inh,G9a block,12-LOX inh,JMJD2A Tudor inh,Sfp PPTase inh
O=c1n(-c2ccc(C(F)(F)F)cc2)nc2n1CCN([S+](=O)([O-])c1cccc(C(F)(F)F)c1)C2,nt,nt,nt,i,nt,nt
COc1ccc(NC(=O)CC2C(=O)N(c3ccc(OC)cc3)C(=O)N2C(C)C)cc1 (stereo unspecified),i,?,56µM,i,i,i
C#CCNC(=O)C[C@@H]1CCN(C(=O)CCCCC)C[C@@H]1CC,nt,nt,nt,i,nt,nt
NC(=O)N/N=C/c1ccc(N2CCOCC2)s1,i,i,3.2µM,i,i,79µM
CC(/C=C1\SC(=S)N(C(C(=O)O)c2ccccc2)C1=O)=C\c1ccccc1 (stereo unspecified),i,?,nt,?,?,i
CCCc1cc(=O)[nH]c2nnc(SCC(=O)NC3CCCC3)n12,i,i,17.8µM,i,i,nt
COC(=O)C(C)Oc1ccc2cc(-c3ccc(OC)c(OC)c3)c(=O)oc2c1 (stereo unspecified),nt,nt,nt,i,nt,nt
CCc1nnc(NC(=O)COc2ccc3c(c2)OCO3)s1,i,i,45µM,i,i,i
CN1CCN(NS(=O)(=O)c2cccs2)CC1,i,i,1.4µM,i,i,i
CN1CCN(C(=O)N[C@@H]2CCOC[C@H]2OCc2ccccc2)CC1,nt,nt,nt,i,nt,nt
COc1ccccc1-c1sc2cc3c(cc2c1C#Cc1cncn1C)OCO3,i,nt,nt,i,20µM,nt
CCOCC(=O)N[C@H]1CN(Cc2nc(C)c(C)n2C)C[C@@H]1C(C)C,nt,nt,nt,i,nt,nt
O=C(NC(Cc1ccccc1)C(=O)OCC(=O)N1CCc2ccccc21)c1ccco1 (stereo unspecified),i,i,14.1µM,i,i,i
COCCN(CCOC)Cc1cc(=O)oc2ccccc12,nt,nt,nt,18µM,nt,nt
COCCN(CCCO)Cc1ccco1,nt,nt,nt,i,nt,nt
CCOc1cc(N2CCOCC2)c(OCC)cc1NC(=O)Cc1cccc(OC)c1,i,?,50.1µM,i,?,i
CCOc1ccc(C(=O)N2CCc3nc(OCCOC)ccc3C2)cc1OCC,nt,nt,nt,i,nt,nt
CCn1c(=O)c(=O)[nH]c2cc(C(=O)NCC3CCCCC3)ccc21,i,i,?,i,i,i
O=C1CC(c2ccccc2)N(Cc2ccc(F)c(F)c2)CCCCCN1 (stereo unspecified),nt,nt,nt,i,nt,nt
CCOC(=O)c1c(C)[nH]c(N=Nc2ccccc2Cl)c1C,?,8.91µM,i,i,15.8µM,?
